The list is not random: actives were taken first. Their share in the collection is about 3%.
PP5 primary: PP5 phosphatase inhibitors, primary screen, biochemical, fluorescence; Serine/threonine-protein phosphatase 5 (Homo sapiens), P53041; purified PP5c, OMFP substrate fluorescence; inhibition, % at 6.7 µM; actives 0.18% (n = 320,000);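 active = inhibition above the campaign's mean inhibition across all tested compounds plus 3 SD, cut at about 9.5% in these data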
CTSL1 counter: Fasciola hepatica cathepsin L1 inhibitors, primary screen, counter-screen for PFM18AAP inhibitor project, biochemical, QFRET, fluorogenic peptide substrate; actives 0.49% (n = 300,000); inhibition, % at 5.96 µM; recombinant F. hepatica cathepsin L1, Z-Leu-Arg-MCA fluorescence; AID 1906, 2009;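 active = inhibition above the mean of all tested compounds plus 3 SD, set per screening campaign, cut at about 17% in these data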
PAFAH2 inh: PAFAH2 enzyme inhibitors, primary screen, biochemical, fluorescence polarization, human; Platelet-activating factor acetylhydrolase 2, cytoplasmic (Homo sapiens), Q99487; recombinant PAFAH2, FP-rhodamine activity probe; inhibition, % at 3.39 µM; actives 0.99% (n = 340,000); AID 492956, 2010;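 active = inhibition above the mean over all tested compounds plus 3 SD, cut at about 30% in these data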;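 note: inhibitors block probe labeling of enzyme so polarization drops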
pPAFAH inh: pPAFAH enzyme inhibitors, primary screen, biochemical, fluorescence polarization, human. actives 1.5% (n = 330,000). AID 463082, 2010. recombinant pPAFAH, FP-rhodamine probe fluorescence polarization. inhibition, % at 3.39 µM;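 active = inhibition above the mean inhibition across the screen plus 3 SD, cut at about 25% in these data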;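 note: inhibitors block binding of the rhodamine activity-based probe so polarization drops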
PAFAH1B2 inh: PAFAH1B2 enzyme inhibitors, primary screen, biochemical, fluorescence polarization, human. Platelet-activating factor acetylhydrolase IB subunit alpha2 (Homo sapiens), P68402. recombinant PAFAH1B2, FP-rhodamine activity probe. inhibition, % at 3.39 µM. actives 1.2% (n = 340,000). AID 492953, 2010;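 active = inhibition above the mean of all tested compounds plus 3 SD, cut at about 24% in these data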
Target sequence (P68402 whole entry, looked up): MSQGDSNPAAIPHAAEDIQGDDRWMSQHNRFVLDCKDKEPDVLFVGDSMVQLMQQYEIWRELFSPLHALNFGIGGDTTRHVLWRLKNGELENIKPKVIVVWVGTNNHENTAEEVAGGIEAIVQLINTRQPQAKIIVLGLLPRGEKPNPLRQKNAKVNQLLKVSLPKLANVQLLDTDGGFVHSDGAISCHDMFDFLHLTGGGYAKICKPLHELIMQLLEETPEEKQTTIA
PAFAH1B3 inh: PAFAH1B3 enzyme inhibitors, primary screen, biochemical, fluorescence polarization, human. Platelet-activating factor acetylhydrolase IB subunit alpha1 (Homo sapiens), Q15102. recombinant PAFAH1B3, FP-rhodamine probe. inhibition, % at 3.39 µM. actives 0.28% (n = 340,000);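 active = inhibition above the screen-wide average of all tested compounds plus 3 SD, cut at about 25% in these data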
Target sequence (Q15102 whole entry, looked up): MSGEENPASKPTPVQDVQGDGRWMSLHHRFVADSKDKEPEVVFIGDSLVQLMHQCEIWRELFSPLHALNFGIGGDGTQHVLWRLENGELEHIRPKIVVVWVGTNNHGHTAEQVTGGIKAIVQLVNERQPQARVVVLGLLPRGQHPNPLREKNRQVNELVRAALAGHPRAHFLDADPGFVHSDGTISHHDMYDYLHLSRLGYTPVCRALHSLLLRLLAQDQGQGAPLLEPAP
Hits are given with their value; - = inactive; . = not tested or not shown.

SMILES	PP5 primary	CTSL1 counter	PAFAH2 inh	pPAFAH inh	PAFAH1B2 inh	PAFAH1B3 inh
COC(=O)c1ccccc1NC(=O)c1ccc2c(c1)OCCCO2	-	-	-	-	-	-
CN(C)C(=O)NC1CCCCCCCCCCC1	-	-	-	-	36.4	-
Cc1ccc(OCCC(=O)OCC(=O)Nc2ccc(Cl)cn2)cc1	-	-	-	-	-	-
O=S(=O)(/N=C(/Nc1ccccc1F)c1ccccc1)c1ccccc1	-	-	-	-	-	-
Cc1ccc(S(=O)(=O)N2[C@@H](c3cccc(C)c3)C(C(=O)O)=C[C@H]2C(C)(C)C)cc1	.	.	-	-	31	-
Cc1ccc(NC(=O)CCl)cc1S(=O)(=O)N1CCCCCC1	-	58	-	-	-	-
CC(C)NC(=S)N/N=C/c1ccc(N2CCOCC2)cc1	-	-	-	-	-	-
O=C(CSc1nnc(CNC(=O)c2cccs2)o1)Nc1cccc(F)c1	-	-	-	-	-	-
CN(C)C(CNC(=O)c1cc(Br)ccc1Cl)c1ccco1 (configuration not stated)	-	22.4	-	-	-	-
O=C(COc1ccc(S(=O)(=O)NC2CCCCC2)cc1)N1CCN(c2cccc(Cl)c2)CC1	-	-	-	28	-	-
CCOc1ccc(/C=N/Nc2ccc(Cl)nn2)c(O)c1	-	-	-	-	-	-
N/C(=N\OC(=O)CC1CCCCC1)c1cccc(Br)c1	-	-	-	-	-	-
Cc1ccc(Cl)cc1NC(=O)CSc1sc2c(O)cc(=O)[nH]c2c1C#N	-	-	-	-	-	-
CSc1ccc(CN(C)C(=O)c2ccc(S(=O)(=O)Nc3ccccc3)cc2)cc1	-	-	-	32.2	-	-
O=S(=O)(NCCSc1ccccn1)c1ccc(Br)cc1	-	-	-	-	25	-
CC(C)CC(NC(=O)/C(=C/c1ccco1)NC(=O)c1ccc(Br)o1)C(=O)O (configuration not stated)	-	23	-	-	-	-
O=C(N/N=C/c1ccc([N+](=O)[O-])o1)c1cn(-c2ccccc2)nc1-c1ccccc1	-	-	-	27	-	-
O=C(COC(=O)CC1CC2CCC1C2)Nc1cc([N+](=O)[O-])ccc1F (configuration not stated)	-	-	49	-	42	-
O=S(=O)(NC(=NCCc1ccc(Cl)cc1)c1ccccc1Cl)c1cccs1	-	-	-	-	47	-
Oc1c(Br)cc(/C=N/n2c(-c3ccccc3)n[nH]c2=S)c(O)c1Br	.	.	45	.	-	28
COC(=O)c1cccc(C(=O)N2CCCC(Nc3ccc(C)c(C)c3)C2)c1 (configuration not stated)	-	-	-	-	-	-
COc1cc(C(C)=O)ccc1OCC(=O)NCC(c1ccc(F)cc1)N1CCOCC1 (configuration not stated)	.	.	-	28	-	-
OCCOCCN1CCN(C2=Nc3ccccc3Sc3ccccc32)CC1	-	-	-	-	-	-
NC(=O)c1ccc(C(F)(F)F)n(Cc2ccc(F)c(F)c2)c1=O	-	-	-	-	-	-
COc1ccc(CN(C)C(=O)c2cc(S(=O)(=O)Nc3ccccc3F)ccc2C)c(OC)c1	-	-	-	-	-	-
SMILES	PP5 primary	CTSL1 counter	PAFAH2 inh	pPAFAH inh	PAFAH1B2 inh	PAFAH1B3 inh
Cc1cccc(/C=N/NC(=O)c2ccncc2)n1	-	-	-	-	-	-
NC(=NCCc1ccc(Cl)cc1)NS(=O)(=O)c1ccc(F)cc1	-	-	-	-	49	-
CCOc1c2ccc(C(=O)NCCc3ccc(C)cc3)cc2nn1CC	-	-	-	-	-	-
CC(=O)Nc1cc(OC(C)=O)c2nonc2c1OC(C)=O	-	110	-	-	34	68
COc1ccccc1NC(=O)c1cc2c(CO)cnc(C)c2oc1=Nc1ccc(OC)c(OC)c1	-	-	-	25	-	-
Cc1ccc(N2C(=O)/C(=C/c3ccco3)SC2=S)cc1	-	-	-	-	-	-
COc1cccc(CNC(=O)c2ccccc2-c2ccccc2C(=O)O)c1	-	-	-	-	-	-
N#CC(c1ccc(=O)[nH]n1)c1ccc(Cl)cc1Cl (configuration not stated)	-	-	-	34	-	-
O=C(Nc1cccc(NC(=O)c2ccc(Br)o2)n1)c1ccc(Br)o1	-	-	-	-	-	-
CCn1cc(C(=O)NCc2ccc3c(c2)OCO3)c(=O)c2cc(S(=O)(=O)N(C)C)ccc21	-	18	-	-	-	-
CCc1ccc(Nc2n[n+](-c3ccccc3)c(-c3ccc(N(CC)CC)cc3)s2)cc1	-	-	-	30	-	-
Clc1ccc(N2CCN(/N=C/c3ccncc3)CC2)cc1	-	-	-	-	26.9	-
CCOC(=O)Cn1c(=O)oc2cc(S(=O)(=O)Nc3ccc(F)cc3)ccc21	-	-	-	28	-	-
COc1ccc(-c2nc(SCc3ccccc3)n(S(C)(=O)=O)n2)cc1	11	-	-	-	-	-
COc1ccc(OC)c(/C=N/NC(=O)c2cc3c(OC)cccc3[nH]2)c1	-	-	-	25	-	-
O=C(NCc1cccs1)c1cccc(Nc2nc3ccc(Br)cc3[nH]2)c1	-	-	-	-	27	32
c1ccc2cc(-c3cc4ccccn4c3)ccc2c1	-	-	-	28	-	-
NC(=O)CCC(NS(=O)(=O)c1ccc(Cl)cc1)C(=O)NCC1CCCCC1 (configuration not stated)	-	-	-	-	-	-
O=C(O)C1CCCN(S(=O)(=O)c2ccc(Br)s2)C1 (configuration not stated)	-	-	-	-	-	-
FC(F)(F)c1cccc(N2CCN(C(=S)NCC3CCCO3)CC2)c1 (configuration not stated)	-	-	-	30	-	-
CC(=O)Nc1ccc(S(=O)(=O)N2CCC(NC(C)=O)(c3cccc(F)c3)CC2)cc1	-	-	-	27.2	-	-
O=C(CN(Cc1ccco1)C(=O)CNS(=O)(=O)c1ccc(Cl)cc1)NCc1ccc(F)cc1	-	-	-	-	26	-
CC(C)CCNC(=O)Cc1c(C(=O)O)[nH]c2ccc(Cl)cc12	-	-	-	-	50	-
